In PubChem BioAssay AID504634 (The Scripps Research Institute Molecular Screening Center, 2011) one finds inhibition data, which are given here for 92 compounds.

The campaign covered roughly 340,000 compounds. About 280 (0.082%) were called active. Rule as the data show it: active = inhibition mostly above about 23% (no sharp cut-off); inactive = mostly below about 18%. For the sample, actives were picked, then their nearest neighbours and some compounds at random.

Sequence of 5-hydroxytryptamine receptor 5A (Homo sapiens) (P47898 whole entry, looked up): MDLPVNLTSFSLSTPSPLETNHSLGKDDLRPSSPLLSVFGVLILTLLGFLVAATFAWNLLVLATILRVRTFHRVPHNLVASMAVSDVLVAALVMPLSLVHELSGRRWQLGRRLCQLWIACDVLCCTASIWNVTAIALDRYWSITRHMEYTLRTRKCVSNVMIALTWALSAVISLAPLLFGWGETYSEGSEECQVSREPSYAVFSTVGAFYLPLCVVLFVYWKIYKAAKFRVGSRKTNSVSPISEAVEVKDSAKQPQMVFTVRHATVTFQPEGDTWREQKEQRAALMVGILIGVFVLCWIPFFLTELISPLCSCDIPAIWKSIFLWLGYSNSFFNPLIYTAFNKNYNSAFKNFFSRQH

This experiment concerns the target 5-hydroxytryptamine receptor 5A (Homo sapiens) (UniProt P47898). The experiment can be described thus: HTR5A inverse agonists in luminescence cell assay, primary screen, counter-screen for OPRM1-OPRD1 heterodimer inverse agonist project, full-deck HTS (AID 504634).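 Also: 0% = cells with DMSO and 100% = no-cell wells with DMSO.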 Particulars: HTR5A cell line, inverse agonism, at 9.3 µM, hits give high values. On the technique in general: A counterscreen serves to expose hits that act by an unwanted route or on another target.
One may read the inhibition as the drop in the measured response relative to a control, in per cent. On to `c1ccc2c(c1)OC1OC2Oc2ccccc21`, for which the inhibition was 2.1% (inactive).
Under `COc1ccc(S(=O)(=O)N2CCc3ccccc32)cc1C(=O)Nc1cc(S(C)(=O)=O)ccc1Cl` stands -6.04% (inactive).
As for `Cc1cc(C)n(-c2ccc3nncn3n2)n1`, the inhibition was 5.02% (inactive).
For `CSCCC(NC(=O)COc1ccccc1)C(=O)OCCOc1ccc(Br)cc1` (configuration not stated) the value was -4.54% (inactive); for `Cc1c(C(=O)NCCN2C(=O)S/C(=C\c3cccs3)C2=O)cccc1[N+](=O)[O-]`, -12.1% (inactive).
As for `COc1cc(C(=S)N2CCOCC2)cc(OC)c1OC(=O)c1ccc([N+](=O)[O-])cc1[N+](=O)[O-]`, the inhibition is -0.97% (inactive).
For the compound `CCCC1NC(=O)NC(C)=C1C(=O)OCC` (configuration not stated), the inhibition is -17.2% (inactive).
For `CCOC(=O)NC(=O)C(=CNc1cccc(OC)c1)C(=O)NC(=O)OCC` the value was 34% (active); for `O=C(CCCOc1ccccc1)NNC(=O)c1ccc(Cl)cc1`, -22.2% (inactive).
Under `CCOC(=O)C1CCN(C(=O)Nc2cccc(OC)c2)CC1` stands 17.6% (inactive); under `COc1ccc(-c2nnc(SCC(=O)NC3CCCCC3)o2)cc1OC`, 0.53% (inactive); under `O=C(NNc1cc(Cl)cc(Cl)c1)c1c(F)cccc1Cl`, 5.05% (inactive).
Under `CCCS(=O)(=O)N1CCN(C(=O)c2cccs2)CC1` stands -3.26% (inactive).
Take `C=CCN1C=C(C(=O)c2ccccc2)C(=O)CC1`: the inhibition is 6.15% (inactive).
For `Cc1ccc(NC(=O)CSc2nc(=O)n(CCN(C)C)c3c2CCCC3)c(C)c1` the value was 8.38% (inactive); for `CCNc1nc(NCC)nc(N(C)n2cnnc2)n1`, 13% (inactive).
As for `C/C=C/C(=O)Nc1ccc(N2CCN(c3ccc(C(F)(F)F)cn3)CC2)nc1`, the inhibition is -13% (inactive).
In the case of `Cc1cc(C)c(S(=O)(=O)N2CCCC2CNC(=O)c2ccc3c(c2)OCO3)c(C)c1` (configuration not stated), the inhibition was 1.64% (inactive).
For `Cn1cnc(C(F)(F)F)c1-c1ccc([N+](=O)[O-])cc1` the value was 8.1% (inactive); for `CCCCN(C(=O)c1cccc(N2C(=O)c3ccccc3C2=O)c1)c1c(N)n(CCCC)c(=O)[nH]c1=O`, -1.54% (inactive).
Under `Cc1cccn2c(=O)c(C=O)c(Nc3ccc(S(N)(=O)=O)cc3)nc12` stands -18.2% (inactive); under `COc1ccc(OCc2nnc3n2N=C(c2ccccc2)C(CC(=O)O)S3)cc1` (configuration not stated), -14.6% (inactive).
For `O=[N+]([O-])/C=C/c1ccc2c(ccn2Cc2ccccc2)c1` the value was 29.1% (inactive).
In the case of `CC[C@]1(C(=O)OC)[C@H]2C(=O)N(Cc3ccccc3)C(=O)[C@H]2[C@H]2CN=C(SCc3ccc(Cl)cc3)N21`, the inhibition was 4.46% (inactive).
For `O=S(=O)(NC1CCCCC1N1CCC(O)CC1)c1ccc(Cl)cc1` (configuration not stated) the value was -6.29% (inactive); for `COc1ccc([C@H]2CC(=O)C=C(c3ccc(CO)cc3)C2)cc1`, 8.13% (inactive).
As to `Cc1ccc(C(=O)OCC(=O)N2CC(C)CC(C)C2)cc1S(=O)(=O)N1CCCCC1` (configuration not stated), the inhibition was 11% (inactive).
For `Cc1cc(C)n(-c2ccc(Cl)c(C(=O)O)n2)n1` the value was 39.8% (active); for `O=C(Nc1ccc2c(c1)C(=O)OC2)Nc1cccc2ccccc12`, -14.2% (inactive); for `Cc1noc(C)c1-c1nc(CSc2ccc(Cl)cc2)no1`, -15% (inactive).
Under `CCCCc1c(O)nc2n(c1=O)CCS2` stands -25.6% (inactive); under `Cc1noc(C)c1COc1ccc(C(=O)NCCOc2ccccc2)cc1`, -0.9% (inactive).
For `CN(C(=O)COC(=O)CCCc1c[nH]c2ccccc12)c1c(N)n(Cc2ccccc2)c(=O)[nH]c1=O` the value was 20.6% (inactive); for `CC(C)CCNC(=O)C(C)N(C(=O)Cn1nnc(-c2ccc(F)cc2)n1)C1CCCC1` (configuration not stated), -27.5% (inactive).
As for `CS(=O)(=O)N(CC(=O)Nc1ccc(F)cc1F)c1cccc([N+](=O)[O-])c1`, the inhibition is 14.4% (inactive).
For `O=C1c2ccccc2[C@@H]2C[C@@H](O)[C@H](Nc3ccccc3Cl)CCN12` the value was -0.71% (inactive); for `O=C(/C=C/c1ccc(Cl)c([N+](=O)[O-])c1)c1ccc(O)cc1`, 25.2% (active).
For the compound `COc1cc(CCC(=O)Nc2ccncc2Cl)cc(OC)c1OC`, the inhibition was 6.7% (inactive).
Under `Cc1cc(NC(=O)CCN2CCN(Cc3ccccc3)CC2)ccc1Br` stands -5.24% (inactive); under `COc1cc(N)c(Cl)cc1C(=O)OCC(=O)c1ccc2c(c1)NC(=O)CO2`, 10.7% (inactive); under `CC1(c2nnc(Cc3ccccc3)o2)CC(c2ccccc2F)=NO1` (configuration not stated), -30.2% (inactive).
Under `Cc1cccc(C(=O)OC(C)CN2CCCC2)c1` (configuration not stated) stands -16.4% (inactive); under `COc1ccc(CNC(=O)C(c2ccc(O)cc2)N(Cc2ccco2)C(=O)c2snc(C(N)=O)c2N)cc1` (configuration not stated), 3.12% (inactive); under `Cc1cc(NC(=O)CSC2=NS(=O)(=O)c3cc(Cl)ccc3N2)no1`, 6.86% (inactive).
For the compound `CCc1ccc(NC(=O)CCNS(=O)(=O)c2cccs2)cc1`, the inhibition was -3.72% (inactive).
Under `COc1ccc2[nH]c3c(c2c1)CCN1C(=O)C(CC(=O)NCCc2ccccn2)C[C@H](C(=O)N2CCOCC2)[C@@]31C` (some centres not stated) stands 2.62% (inactive); under `CSc1cccc(NC(=O)C2CCCN2S(=O)(=O)c2ccc3c(c2)CCC(=O)N3)c1` (configuration not stated), -6.95% (inactive); under `CCN(CC(=O)Nc1cc(Cl)ccc1C)C(=O)CSCc1ccc(C)cc1`, -29.4% (inactive).
For `CCOc1ccc(S(=O)(=O)Nc2cccc(C(=O)NCC3(N4CCCCC4)CCCCC3)c2)cc1` the value was -7.44% (inactive); for `N#CC1(C#N)C(C(=O)C23CC4CC(CC(C4)C2)C3)C12CCOCC2` (configuration not stated), 20.3% (inactive); for `CCn1cc(C(=O)NCCCN2CCCCCC2)c(=O)c2cc(S(=O)(=O)N3CCc4ccccc4C3)ccc21`, -11% (inactive).
For `CCCCN(CC)C(=O)c1ccccc1Oc1ccccc1` the value was 4.41% (inactive); for `O=P(O)(CP(=O)(c1ccccc1)c1ccccc1)c1ccccc1`, 4.79% (inactive); for `O=C(Nc1ccc(Br)c2cccnc12)c1ccc(Cn2cc([N+](=O)[O-])cn2)o1`, -5.7% (inactive).
Regarding `CN1CCN(C2=NCCO2)CC1`, the inhibition was 13.4% (inactive).
For `Cc1cc(C)cc(NC(=O)CSCc2cnn(-c3ccccc3)c2-n2cccc2)c1` the value was 3.55% (inactive).
For `OC(COc1ccc2c(c1)CCC2)CN1CCN(c2cccc(Cl)c2)CC1` (configuration not stated) the value was -19.1% (inactive).
With `O=C1C(Cc2ccc(O)cc2)NC(=S)N1Cc1ccccc1` (configuration not stated), the inhibition was -7.4% (inactive).
Under `CC(=O)c1ccc(Oc2cc(C)nc(-n3nc(C)cc3C)n2)cc1` stands 6.21% (inactive).
For `CC1(C)CC(=O)C(C2c3ccccc3S(=O)(=O)c3ccccc32)C(=O)C1` the value was -6.15% (inactive); for `Cc1cc(C(=O)COc2ccccc2[N+](=O)[O-])c(C)n1-c1cccc(S(=O)(=O)N2CCOCC2)c1`, -23.2% (inactive).
For `CCc1nc2ccccc2n(CCOCCOCCn2c(=O)c(CC)nc3ccccc32)c1=O` the value was -0.84% (inactive).
On to `S=C(Nc1ccc(Br)cc1Cl)N1CCC2(CC1)OCCO2`, for which the inhibition is 2.4% (inactive).
`O=C(NCCS(=O)(=O)N1CCN(c2ccc(F)cc2)CC1)c1ccc2c(c1)OCO2`: the inhibition is 9.72% (inactive).
For `COc1ccc(N2C(=O)C(CC(=O)Nc3ccc(F)cc3)N(CCc3cccs3)C2=O)cc1` (configuration not stated) the value was 6.13% (inactive).
Under `Cc1cc(C)cc(C(=O)NC(CC(N)=O)c2ccc(N3CCC(N4CCCCC4)CC3)c([N+](=O)[O-])c2)c1` (configuration not stated) stands -1.31% (inactive).
As for `CN(C)c1ccc(/C=C/C(=O)c2ccc(O)cc2)cc1[N+](=O)[O-]`, the inhibition is 5.01% (inactive).
For `CC(=O)c1cccc(OCc2cc(C(=O)NC(C)Cc3cccnc3)no2)c1` (configuration not stated) the value was -3.71% (inactive); for `CCCCCCCCc1c(O)nc(-n2[nH]c(C)c(CCO)c2=O)[nH]c1=O`, 23.4% (active).
In the case of `COc1ccc2c(c1)CCC/C2=N\OC(=O)c1ccccc1F`, the inhibition was 0.11% (inactive).
As for `COc1cc(C(=S)N2CCOCC2)cc(OC)c1OC(=O)c1cc([N+](=O)[O-])c(C)c([N+](=O)[O-])c1`, the inhibition is -9.45% (inactive).
For `Cc1cc(OC(=O)c2ccccc2Cl)ccc1N1C(=O)CCC1=O` the value was 11.2% (inactive); for `COc1ccc(S(=O)(=O)N2CCOC2CNC(=O)C(=O)NCc2ccc(F)cc2)cc1` (configuration not stated), 7.37% (inactive); for `O=c1nc(NO)ccn1C1CCCO1` (configuration not stated), 1.3% (inactive).
For `Cc1noc(C)c1NC(=O)Nc1ccc2c(c1)C(=O)N([C@H](C)CO)C[C@H](C)[C@@H](CN(C)C(=O)Nc1ccccc1)O2` the value was -10% (inactive); for `COc1ccc(CN2CCCC(C(=O)N3CCCCC3)C2)cc1` (configuration not stated), -7.55% (inactive); for `CCOC(=O)c1cn(CC)c2cc(F)c(F)cc2c1=O`, -4.15% (inactive).
For `O=C(Nc1ccc(Cl)c(Cl)c1)N1CC=C(c2ccccc2)CC1` the value was 13.3% (inactive); for `Cc1cc(C)nc(SC(C)C(=O)N/N=C/c2cccs2)n1` (configuration not stated), 9.06% (inactive); for `CC1CCCN(c2ccc(C(=O)NCCc3ccccc3)cn2)C1` (configuration not stated), -15.3% (inactive).
Consider `COc1ccc(CCNC(=O)COc2cc(C)cc3oc(=O)c(C)c(C)c23)cc1OC`, for which the inhibition was -41.4% (inactive).
Turning to `O=C(CSc1nnc2ccc(-c3ccncc3)nn12)N1CCCCC1`, the inhibition was -11.3% (inactive).
For `COc1cc(C(=O)NNC(=O)CN2C(=O)NC3(CCCC3)C2=O)cc(OC)c1OC`, the inhibition was 5.64% (inactive).
For `O=C(Cc1ccccn1)c1ccc(O)cc1O`, the inhibition was 12.8% (inactive).
`COC(=O)C1CCCCN1C(=O)c1ccc(OC2CCN(C(C)=O)CC2)c(OC)c1` (configuration not stated): the inhibition is -12.2% (inactive).
Under `CN(C)CCCNC(=S)N1CCN(c2nc(-c3ccccc3)cs2)CC1` stands -13.5% (inactive); under `O=S(=O)(Nc1ccc(-c2ccc(N3CCOCC3)nn2)cc1)c1cc(Cl)ccc1Cl`, -25.2% (inactive).
For the compound `Cc1c(-c2ccccc2)cn2c1-c1ccc(C)n1CC2`, the inhibition was -5.32% (inactive).
For `COc1cccc(NC(=O)COC(=O)CCOc2ccccc2OC)c1` the value was -27.4% (inactive); for `CC(C)CCN1CCN(C/C=C/c2ccco2)CC1CCO` (configuration not stated), -0.83% (inactive); for `COc1ccc(-c2nnc(SC(C)C(=O)NC3CC3)o2)cc1` (configuration not stated), 24.2% (active).
For `CCc1c(SCCC(=O)O)nc2ccccc2c1C` the value was -56.3% (inactive).
